The structures appear in SMILES notation. Out of some 370,000 compounds screened, about 3,100 (0.84%) were called active. No stated cut-off is given here; in the data, active means inhibition above about 9.5%; inactive means the rest. Shown is part of a subset that was picked to be rich in actives.

The target of the test is 1-phosphatidylinositol 4,5-bisphosphate phosphodiesterase gamma-1 (Homo sapiens) (UniProt P19174). The experiment in a line: PLC-gamma1 enzyme inhibitors, primary screen, biochemical, fluorescence, purified enzyme (AID 720700). The conditions noted are these: purified PLC-gamma1, fluorogenic substrate, at 12.2 µM, active compounds read high.
1-phosphatidylinositol 4,5-bisphosphate phosphodiesterase gamma-1 (Homo sapiens), sequence (P19174 whole entry, looked up): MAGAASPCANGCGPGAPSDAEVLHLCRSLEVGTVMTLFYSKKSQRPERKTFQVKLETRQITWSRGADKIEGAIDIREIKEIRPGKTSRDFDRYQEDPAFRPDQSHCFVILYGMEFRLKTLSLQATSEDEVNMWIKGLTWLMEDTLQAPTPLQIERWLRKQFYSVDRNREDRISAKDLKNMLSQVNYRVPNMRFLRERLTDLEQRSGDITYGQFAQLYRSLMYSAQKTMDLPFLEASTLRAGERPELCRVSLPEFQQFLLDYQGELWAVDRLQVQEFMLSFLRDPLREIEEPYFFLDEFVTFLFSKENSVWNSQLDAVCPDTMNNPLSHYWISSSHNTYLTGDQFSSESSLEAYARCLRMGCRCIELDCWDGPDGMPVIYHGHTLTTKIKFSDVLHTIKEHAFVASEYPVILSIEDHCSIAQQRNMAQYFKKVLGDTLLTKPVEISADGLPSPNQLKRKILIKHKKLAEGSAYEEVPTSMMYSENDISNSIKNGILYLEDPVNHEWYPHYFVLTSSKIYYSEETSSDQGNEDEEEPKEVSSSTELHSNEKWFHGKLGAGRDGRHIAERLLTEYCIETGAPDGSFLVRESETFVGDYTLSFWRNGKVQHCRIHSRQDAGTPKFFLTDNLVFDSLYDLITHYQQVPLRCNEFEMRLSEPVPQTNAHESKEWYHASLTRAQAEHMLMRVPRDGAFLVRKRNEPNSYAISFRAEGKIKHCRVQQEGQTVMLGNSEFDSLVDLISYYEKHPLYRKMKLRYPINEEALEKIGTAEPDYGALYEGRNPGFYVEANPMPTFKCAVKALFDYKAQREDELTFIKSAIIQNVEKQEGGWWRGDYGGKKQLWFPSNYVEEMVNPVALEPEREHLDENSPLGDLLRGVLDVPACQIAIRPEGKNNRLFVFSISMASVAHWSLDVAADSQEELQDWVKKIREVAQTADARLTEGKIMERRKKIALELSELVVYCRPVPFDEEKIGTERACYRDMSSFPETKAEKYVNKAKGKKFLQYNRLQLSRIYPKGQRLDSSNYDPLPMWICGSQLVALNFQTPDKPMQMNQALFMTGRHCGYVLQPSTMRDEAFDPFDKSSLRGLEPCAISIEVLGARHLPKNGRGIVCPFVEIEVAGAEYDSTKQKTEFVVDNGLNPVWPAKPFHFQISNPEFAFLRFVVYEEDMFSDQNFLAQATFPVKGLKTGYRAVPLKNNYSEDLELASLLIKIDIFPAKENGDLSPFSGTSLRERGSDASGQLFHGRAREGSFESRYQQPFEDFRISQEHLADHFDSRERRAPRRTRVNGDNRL
Broadly, the inhibition is the drop in the measured response relative to a control, in per cent. `CCc1cc(C(=O)c2ccc(OC)cc2)c(NC(=O)CN2CCN(C)CC2)s1`: the inhibition is -5.73% (inactive).

Consider `O=C(OC12CCCN(C1)/C(=C/c1cccnc1)C2)C1CCCC1` (configuration not stated), for which the inhibition was 2.54% (inactive).

With `CCC(=O)Nc1nc(OC)cc(OC)n1`, the inhibition was 2.37% (inactive).

Turning to `O=C(NCc1cccs1)C1CCCN(S(=O)(=O)c2ccc([N+](=O)[O-])cc2)C1` (configuration not stated), the inhibition is 3.77% (inactive).

As to `COc1cccc(CNC(=O)C2CCCN(c3nc4ccccc4o3)C2)c1OC` (configuration not stated), the inhibition is 0.94% (inactive).

With `O=C(C(c1ccccc1)c1ccccc1)N1CCN(CC(O)COc2ccccc2)CC1` (configuration not stated), the inhibition is 9.59% (active).

`Cc1cc(=O)[nH]c(SCC(=O)Nc2ccc(Cl)cc2C)n1`: the inhibition was 3.72% (inactive).

Regarding `CCCCN=C1N/C(=C\c2ccco2)C(=O)N1c1ccccc1`, the inhibition is -18.1% (inactive).

As to `CCCCn1c(CN2CCN(CCO)CC2)nc2ccccc21`, the inhibition is 0.96% (inactive).

For `CCOc1ccc(S(=O)(=O)NCCC(=O)NCC2CCCO2)cc1` (configuration not stated), the inhibition was 2.41% (inactive).

As to `O=C(CSc1ccccc1)Nc1cccc(S(=O)(=O)N2CCOCC2)c1`, the inhibition is 11.5% (active).

In the case of `COc1ccc(C(N)c2csc(NC(=O)Nc3cccc(C(F)(F)F)c3)n2)cc1` (configuration not stated), the inhibition is 14.7% (active).

Consider `Cc1ccc(-c2c(C)n([O-])c3c([n+]2=O)CCC3)cc1`, for which the inhibition is 1.87% (inactive).

For the molecule `N#Cc1c(NC(=O)C2CCCO2)sc2c1CCCCC2` (configuration not stated), the inhibition is 12.2% (active).

As for `CCN(CC)CCCNC(=O)c1ccc2c(=O)n(Cc3ccc4c(c3)OCO4)c(=S)[nH]c2c1`, the inhibition is -2.49% (inactive).

For `Cc1ccc(S(=O)(=O)NC(=O)COc2ccccc2C)cc1`, the inhibition is -1.05% (inactive).

Consider `CCCc1ccc(OCC(O)CN2CCN(C(=O)OCC)CC2)cc1` (configuration not stated), for which the inhibition was 8.68% (inactive).

Regarding `COc1cccc(Cn2cc(COC(=O)Nc3ccc(F)cc3)nn2)c1`, the inhibition is -1.49% (inactive).

With `O=C(NCC1COc2ccccc2O1)c1ccc(NC(=O)c2cc(F)ccc2F)cc1` (configuration not stated), the inhibition is -4.17% (inactive).

On to `CC1(C)CC(=O)C=C(NCCCN2CCCC2=O)C1`, for which the inhibition was 1.47% (inactive).

For the molecule `COc1ccccc1CNC(=O)CCCN1C(=O)NC2(CCCC2)C1=O`, the inhibition was 1.01% (inactive).

On to `Nn1c(SCC(=O)Nc2ccc(S(N)(=O)=O)cc2)nnc1-c1n[nH]c2c1CCC2`, for which the inhibition was 3.04% (inactive).

As to `CCc1ccccc1N(CC(=O)NCCSCc1ccco1)S(C)(=O)=O`, the inhibition is -1.22% (inactive).

As for `CCC(=O)c1c(CC)c2n3c1=CC[C@H]3CC(Br)C=2` (some centres not stated), the inhibition is -6.13% (inactive).

Regarding `CCOC(=O)c1csc(NC(=O)C2CCCN(S(=O)(=O)c3ccc(Cl)s3)C2)n1` (configuration not stated), the inhibition is 6.52% (inactive).

For `COC(=O)C1CN(CCc2ccccc2)CCS(=O)(=O)N1Cc1cccc(Cl)c1` (configuration not stated), the inhibition is 0.86% (inactive).

Regarding `O=C(CSc1nc2sc3c(c2c(=O)n1-c1ccccc1)CCCC3)NN=Cc1ccc(OCc2ccccc2)cc1`, the inhibition is -0.49% (inactive).

For `CC1(C(=O)NCc2ccccc2)CSCC(=O)N1CCCN1CCOCC1` (configuration not stated), the inhibition was 10.3% (active).

Take `Cc1ccc(-n2c(SCC(=O)Nc3ccc(S(=O)(=O)Nc4nccs4)cc3)nnc2-c2ccccn2)cc1`: the inhibition is -1.19% (inactive).

Consider `COc1ccc(CCC(=O)OCC(=O)Nc2ccc(C)c(S(=O)(=O)N(C)C)c2)cc1`, for which the inhibition is -0.79% (inactive).

Take `Cc1ccc(C(=O)NC2CCN(C(=O)N3CCOCC3)CC2)cc1`: the inhibition is 4.32% (inactive).

With `COc1ccc(NC(=O)c2ccccc2CC[N+](=O)[O-])cc1`, the inhibition was 0.81% (inactive).

These data come from PubChem BioAssay AID720700 (The Scripps Research Institute Molecular Screening Center, 2013).
